# Data reported in ChEMBL document CHEMBL3988442, “University of Dundee, Small-Polar-MMV Screening Library” (2021).
# The campaign covered roughly 48,000 compounds. About 13,000 (27%) showed an effect of 50% or more. The list shows a part of the results.
# Tested on: Wolbachia pipientis
# Test: Anti-Wolbachia Cell-Based Screen
# Format: functional
# Set-up: scale not given: in the data most compounds retested in dose-response had high values
# Conditions: 5 µM
row,SMILES,Percent Effect [%]
1,Cc1ccnc(NCCNC(=O)c2ccccc2NCC(=O)O)c1,-16.08
2,COCCN1CCO[C@H]2CCN(C(=O)c3cccs3)CC[C@@H]21.O=C(O)C(F)(F)F,9.308
3,Cn1ccnc1CN1CCC2(CC(=O)N(c3ccc4c(c3)OCO4)C2)C1.O=C(O)C(F)(F)F (stereo not given),-22.94
4,O=C(CCn1cncn1)N1C[C@H]2CC[C@@H]1CN(Cc1cccnc1)C2,2.407
5,CS(=O)(=O)N1CCc2sc(C(=O)NCc3ccccc3)cc21,99.89
6,CN(CC1CCCO1)c1nc(-c2cccnc2)nc2c1CCNCC2 (stereo not given),-5.842
7,Cc1ccc(CNCCS(=O)(=O)N2CCOCC2)cc1C,-37.41
8,OCCNC1CCc2cc3c(cc21)OCCO3 (stereo not given),-2.778
9,CC(=O)N(Cc1ncc(C(C)C)o1)C1CCN(CCn2cccn2)C1 (stereo not given),8.925
10,CC(C)(O)c1cn(C2CCN(c3ncccc3Cl)CC2)nn1,-4.75
11,CC(O)CN1CCC(CNCc2ccc(S(C)(=O)=O)cc2)CC1 (stereo not given),-7.013
12,COC(=O)CCC(=O)NC1CCCc2cc(OC(F)F)ccc21 (stereo not given),7.111
13,Cn1ccnc1Sc1ncc(C(=O)N2CCCCC2)cc1Cl,1.099
14,CCOCCCNC(=O)Cc1cccc(F)c1,2.614
15,Cc1ccc(OC2(C(=O)O)CCN(C/C=C/c3ccco3)CC2)c(C)n1,-5.357
16,COCCCC1CCCCN1S(=O)(=O)c1cccc(C#N)c1 (stereo not given),99.73
17,CC(C)Oc1ccccc1-c1cc(CN)ccc1F,10.62
18,CCOC(=O)NC(CNC(=O)c1cccc(C)n1)CC(C)C (stereo not given),-0.9976
19,CC(Cn1cccn1)NCc1nc(-c2cccc(Cl)c2)no1 (stereo not given),-1.118
20,c1nc2c(c(C3CCOC3)n1)CCN(Cc1ccoc1)CC2 (stereo not given),7.2
21,O=C(CSc1ccc2c(c1)OCCO2)NS(=O)(=O)c1ccccc1Cl,-4.158
22,CCOCC1CN(CC2CC2)Cc2cnn(C)c21 (stereo not given),-17.33
23,Cc1ccc(CNc2cc(N3CCCC3CO)ncn2)s1 (stereo not given),116.3
24,Cc1ccc(Cl)cc1C(=O)N1CCC2(CC1)c1ccccc1[C@@H](N)[C@@H]2O,-15.25
25,COCCN1C(=O)CCC12CCCN(C(=O)CC1CC1)CC2 (stereo not given),103.4

row,SMILES,Percent Effect [%]
1,O=C(O)C(F)(F)F.O=C(O)C(F)(F)F.O=C(O)c1cc2c(nc1NCC1CC1)CCN(C1CCOC1)CC2 (stereo not given),-1.204
2,Cc1cn[nH]c1C1CCCN1Cc1ccc(F)c(F)c1 (stereo not given),102.9
3,Cc1cc(C(=O)NCCc2cn3nc(C)sc3n2)c(C)o1,-4.861
4,CN1CCCC2(CCN(c3cc(C(F)(F)F)nc(N(C)C)n3)C2)C1=O (stereo not given),7.307
5,COCCC(=O)N1CCn2c(COCC3CC3)cnc2C1C (stereo not given),-18.59
6,COc1cc(C(C#N)NC(=O)CC2=CCCCC2)cc(OC)c1OC (stereo not given),-9.8
7,COCCN(C)CC(=O)N1C[C@@H](C)[C@](O)(C(C)C)C1,89.33
8,CS(=O)(=O)NC[C@]12COC[C@H]1CN(C(=O)C1CCSCC1)C2,57.64
9,CC(=O)N1CCc2c(nc(-c3ccccn3)nc2N(C)CC(O)CO)C1 (stereo not given),1.269
10,Cc1ncsc1C(=O)N1CCCC1c1c(C)nn(C)c1Cl (stereo not given),100
11,COCCN1CCC(CN(CC2CCCO2)C(=O)CCC(F)(F)F)CC1 (stereo not given),140.7
12,O=C(c1ccncc1)N1C[C@@H]2CC[C@H](C1)N(C(=O)N1CCOCC1)C2,7.35
13,CN(C)[C@@H]1CCN(S(C)(=O)=O)[C@H]1Cc1ccccc1,99.96
14,Cc1ccc2c(c1)OCCCC2NCc1nccn1Cc1ccccc1 (stereo not given),-22
15,CCc1cc(N2CCN(c3cnccn3)CC2)n2nc(C)c(C)c2n1,6.49
16,CC(C)Cc1cn(C2CCN(C(C)CCn3cccn3)CC2)nn1 (stereo not given),2.161
17,Cc1ccc(-c2nnc(CCC(=O)NCc3cn(C)nc3C)o2)s1,-9.163
18,CN(C)c1ncccc1CNS(=O)(=O)c1c(F)cccc1F,108
19,OC(CNCCn1cccn1)COc1cccc(C(F)(F)F)c1 (stereo not given),6.446
20,O=C(NCC1(CO)CC1)c1ccccc1C(F)(F)F,10.7
21,O=C(c1cccc(C(F)(F)F)c1)N1CC(=O)N(C2CCC2)CC(O)C1 (stereo not given),119.9
22,CC(C)n1cc2cc(NC(=O)Cn3cnnn3)ccc2n1,0.8884
23,COCCNC(=O)CCC1CCN(Cc2cccc(SC)c2)CC1,4.456
24,O=C1CCC2(CCCN(C(=O)Cc3ccccn3)C2)N1 (stereo not given),-49.82
25,CN(CC1CC1)C(=O)Cc1csc(-c2ncccn2)n1,-2.04

row,SMILES,Percent Effect [%]
1,O=C(NCc1ccncc1)N(Cc1ccc(F)cc1F)C1CC1,-2.267
2,COC(CNC(=O)c1ccc[nH]1)c1cccc(Cl)c1 (stereo not given),-25.79
3,Cc1c(C)n(Cc2ccccn2)c2nc3c(c(N)c12)CCCC3,5.52
4,CN(C(=O)C1CCOCC1)[C@@H]1CCC[C@@H](N2CCOCC2)[C@@H]1O,124.2
5,O=C(CCn1cncn1)N1CC[C@@H](c2ccc3ccccc3c2)[C@H](O)C1,2.781
6,O=C(c1ccc2c(c1)OCO2)N1CCCSCC1CN1CCCC1 (stereo not given),1.32
7,Cc1c[nH]c(CN2CCOC(c3ccc(Cl)c(Cl)c3)C2)c(C)c1=O (stereo not given),94.99
8,COCc1noc(C2(c3ccc(F)cc3)CCC2)n1,-10.25
9,Cn1cc(C(=O)NCc2cn3c(n2)CN(CC2CCOCC2)CC3)cn1.O=C(O)C(F)(F)F,-7.416
10,CCN1CCCC(c2c(-c3ccccc3)ncn2CC(N)=O)C1 (stereo not given),0.7504
11,CCN1CCCC(C)(C(=O)NCCc2n[nH]c(=O)[nH]2)C1 (stereo not given),34.99
12,CCNC(=O)[C@@H]1C[C@@H](NC(=O)c2ccc(C#N)cc2)CN1CCCSC,95.48
13,COc1ccccc1CC(=O)N1CCC(NCc2cc[nH]c2)CC1,5.746
14,CC(CC(=O)N1CCCS1(=O)=O)c1ccccc1C(F)(F)F (stereo not given),-9.75
15,CCO[C@@H]1CC[C@H]2[C@H]1OCCN2S(=O)(=O)C1CC1,110.7
16,CCCNC(=O)N1CCC(Oc2cc(C)ccc2F)(C(=O)O)CC1,-9.891
17,CN(C)[C@@H]1CO[C@H](CNC(=O)CC(C)(C)C)[C@H]1O,-5.201
18,C=Cc1ccc(C(=O)N2CCCC(Nc3ccc(F)c(F)c3)C2)cc1 (stereo not given),-24.37
19,c1ccc(CN2CCOC[C@H]2c2nc(-c3ccncc3)c[nH]2)nc1,-4.896
20,Cc1cccc(C)c1OC1CN(Cc2cnc(-c3ccco3)nc2)C1,-6.327
21,COCc1nc(C(=O)N2CCCCC2Cn2cc(C)cn2)cs1 (stereo not given),2.393
22,CCOC(=O)C1CCCN(Cc2c[nH]nc2-c2cc3ccccc3o2)C1 (stereo not given),-24.88
23,CC[C@@]1(O)CCN(C(=O)c2ccc(OC(F)F)cc2)C[C@H]1O,-4.955
24,Cc1nc(CCCNC(=O)c2c(F)cc(F)cc2F)n[nH]1,108.5
25,N#Cc1nccnc1NC1CCN(c2ccccc2Br)C1 (stereo not given),-11.54

row,SMILES,Percent Effect [%]
1,COc1ccc(OCCCN(C)C(=O)C2CCCN2C(N)=O)cc1 (stereo not given),-3.357
2,CCNC(=O)NC(=O)CNC(C)(CC)c1nccs1 (stereo not given),7.409
3,CC(=O)N1CCN([C@@H]2CC[C@@H](N(C)C(=O)C3CCCCC3)[C@H]2O)CC1,97.43
4,Cn1cccc1C(=O)N1CCO[C@H]2[C@H](OCc3cccnc3)CC[C@@H]21.O=C(O)C(F)(F)F,-1.301
5,CC1CCCN(C(=O)NCC(F)F)C1 (stereo not given),-0.801
6,Cc1ccc(-c2ncc(CN3CCOC(c4ccco4)C3)s2)o1 (stereo not given),2.096
7,CN(C)CCN(C)C(=O)Nc1cc(F)cc(N2CCCC2)c1,23.94
8,Cc1cc(=O)n2ncnc2n1CC(O)c1cc(Cl)ccc1Cl (stereo not given),-47.28
9,Cn1cc(CNC2CCS(=O)(=O)C2)c(-c2cc3ccccc3o2)n1 (stereo not given),-8.31
10,NC(=O)CN1CCCC(c2cncc(Nc3ncccn3)n2)C1 (stereo not given),117.4
11,Cc1cc(C(=O)Cn2cnnc2[S+](C)[O-])cc(C)c1F (stereo not given),2.039
12,Cc1cccc(CN2C(=O)CC[C@@H]3[C@H]2CCN3C(=O)c2ccsc2)n1.O=C(O)C(F)(F)F,-10.27
13,Cn1nc(C#N)c2c1CN(C(=O)c1nc[nH]n1)CCC2,-49.74
14,COC(=O)c1cccc(C(=O)N2CCN(c3ccc(Cl)cc3)CC2)n1,100.8
15,CN1CCCC(C(=O)N2CCC(Oc3ccccn3)CC2)C1 (stereo not given),-2.88
16,O=C(Nc1cc(C(F)(F)F)ccc1Cl)c1ccc(N2CCCC2)nn1,13.93
17,Cn1ccc2c(-c3cc(N4CCCCC4)ncn3)ccnc21,102.2
18,N#CCSCCCN1CCN(C(=O)c2ccc(Cl)cc2)CC1,23.02
19,Cc1ccc2c(c1)OC1(NC2=O)C(=O)N(C)c2ccccc21 (stereo not given),2.541
20,Cc1cnn(C2CCCN(C(=O)c3c(C)oc(C)c3C)C2)c1 (stereo not given),2.216
21,CCN1C(=O)CC[C@]12CC[C@@H](NC(=O)c1cc(C)on1)CC2,-41.62
22,O=C(c1cnccn1)N1CCCC(Cn2cc(C3CC3)nn2)C1 (stereo not given),-22.35
23,OC(CN1CCN(c2ncccn2)CC1)c1cccc(F)c1 (stereo not given),-12.81
24,CSCC(C)(O)CNC(=O)c1cc(F)ccc1Br (stereo not given),-2.784
25,Fc1ccc(F)c(CN2CCC(c3n[nH]c4ncccc34)CC2)c1.O=C(O)CC(O)(CC(=O)O)C(=O)O,96.71
